In all, about 360,000 compounds went through this assay and about 4,200 (1.2%) were called active. The sample holds actives, similar compounds and a random draw of the others, so the mix is not that of the screen.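 Rule for the calls: active = mean replicate inhibition at least 60% with every replicate also reaching 60%; inconclusive = only one of the two criteria is met; inactive = mean below 60% and not all replicates reaching 60%.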
assay: PAX8 transcriptional activity inhibition in RMG-I – RMG-I cells, luciferase, single concentration, primary screen (AID 652154); conditions: RMG-I TPO-luciferase reporter, SteadyGlo, 24 h; at 12.6 µM; hits give high values;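 note: luciferase light reporting Pax8 driven TPO promoter activity; plate controls were median of neutral control wells for no effect and mitoxantrone controls for full effect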

inhibition, active:
CCCC#Cc1ccc2c(c1)O[C@@H](CN(C)S(=O)(=O)c1cccc(OC)c1)[C@H](C)CN([C@@H](C)CO)S2(=O)=O 60.4%
C[C@H]1CN([C@@H](C)CO)C(=O)c2cccc(NC(=O)Nc3ccc(C(F)(F)F)cc3)c2O[C@H]1CN(C)C(=O)NC1CCCCC1 92.2%
COc1cccc2sc(N(CCCN(C)C)C(=O)CCS(=O)(=O)c3ccccc3)nc12 97.8%
CN(c1cccc(NC(=O)c2ccc(CN3CCc4ccccc4C3)cc2)c1)S(C)(=O)=O 72.6%
C[C@@H]1CN([C@H](C)CO)S(=O)(=O)c2ccc(C#Cc3ccccc3F)cc2O[C@@H]1CN(C)C(=O)c1ccc2c(c1)OCO2 73.7%
C[C@H]1CCCCO[C@H](CN(C)C(=O)NC2CCCCC2)[C@@H](C)CN([C@@H](C)CO)C(=O)c2cc(NC(=O)Nc3ccc4c(c3)OCO4)ccc2O1 66.1%
C[C@H](CO)N1C[C@H](C)[C@H](CN(C)S(=O)(=O)c2ccc(F)cc2)OCCCC[C@H](C)Oc2ccc(NS(=O)(=O)c3ccc(Cl)cc3)cc2C1=O 87.4%
CC1CCCCC1NC(=O)/C(C#N)=C/C=C/c1ccccc1[N+](=O)[O-] (stereo not drawn) 91.1%
C[C@@H]1CCCCO[C@@H](CN(C)C(=O)NC2CCCCC2)[C@H](C)CN([C@H](C)CO)C(=O)c2cc(NS(=O)(=O)c3ccc(Cl)cc3)ccc2O1 89.7%
C=CCn1c(C)cc(C2=NNC(=NCC)SC2)c1C 107%
Cc1cccc(-n2ncc(Cl)c(Cl)c2=O)c1 99.9%
COc1cc(OC)cc(C(=O)N[C@H](C(=O)Nc2nc3ccccc3[nH]2)C(C)C)c1 81.6%

inhibition, inactive:
CCOC(=O)Nc1ccc2c(c1)N(C(=O)CN1CCN3CCCC3C1)c1ccccc1CC2 (stereo not drawn) -14.6%
CSc1nnc(NC(=O)c2nc(S(=O)(=O)Cc3ccc(C)cc3)ncc2Cl)s1 54.7%
C[C@H]1CN([C@@H](C)CO)C(=O)Cc2cc(NC(=O)NC3CCCCC3)ccc2O[C@H]1CN(C)S(=O)(=O)c1cccs1 11.1%
CCNC(=O)C[C@H]1CC[C@@H]2[C@H](COC[C@H](O)CN2S(=O)(=O)c2ccc(Oc3ccccc3)cc2)O1 -12.7%
C[C@@H]1CN([C@H](C)CO)S(=O)(=O)c2ccc(C#CC3(O)CCCC3)cc2O[C@@H]1CN(C)C(=O)c1cccnc1 -6.88%
COc1cc(OC)cc(C(=O)N[C@H](C(=O)NNC(=O)c2ccc(Br)cc2)C(C)C)c1 18.6%
C[C@@H]1CCCCO[C@@H](CN(C)Cc2ccc(C(=O)O)cc2)[C@@H](C)CN([C@@H](C)CO)C(=O)c2cc(NC(=O)Nc3ccc(C(F)(F)F)cc3)ccc2O1 -6.61%
C[C@H](CO)N1C[C@H](C)[C@H](CN(C)Cc2ccc(Oc3ccccc3)cc2)Oc2c(NC(=O)CCCCCC(=O)Nc3ccccc3N)cccc2C1=O 9.67%
COc1ccc2c3c([nH]c2c1)[C@H](CO)N(C(=O)Nc1ccc(F)cc1)CC31CCN(CC2CCOCC2)CC1 27.1%
O=C(C[C@@H]1C[C@@H]2c3cc(NC(=O)NC4CCCC4)ccc3O[C@@H]2[C@@H](CO)O1)NCc1ccccc1 -4.64%
O=C(O)c1cc(S(=O)(=O)N(Cc2ccccc2)c2cccc(C(F)(F)F)c2)ccc1Cl -20%
CCC(=O)N(C)C[C@@H]1Oc2ncc(C#C[C@H](C)O)cc2C(=O)N([C@@H](C)CO)C[C@@H]1C -26.1%
COCC#Cc1ccc2c(c1)O[C@H](CN(C)Cc1ccc3c(c1)OCO3)[C@H](C)CN([C@H](C)CO)S2(=O)=O 0.398%
COc1cc(OC)cc(C(=O)N[C@H](C(=O)OCC(=O)NC(C)c2ccccc2)C(C)C)c1 (stereo partly drawn) -10.5%
C[C@H](CO)N1C[C@H](C)[C@H](CN(C)CC2CCCCC2)OCCCC[C@H](C)Oc2ccc(NS(=O)(=O)c3ccc(F)cc3)cc2C1=O 52.9%
CC(C)NC(=O)Nc1ccc2c(c1)C(=O)N([C@@H](C)CO)C[C@H](C)[C@H](CN(C)C(=O)c1ccccc1)OCCCC[C@@H](C)O2 3.59%
Cc1noc(C)c1NC(=O)N(C)C[C@@H]1OCCCC[C@H](C)Oc2ccc(NC(=O)C3CCCCC3)cc2C(=O)N([C@H](C)CO)C[C@@H]1C 9.59%
COc1cccc(-c2ccc([C@@H]3[C@@H](C#N)N(C(=O)c4ccccn4)[C@H]3CO)cc2)c1 -20.8%
CCN1[C@@H]2c3cccc(=O)n3C[C@H]1[C@H](CO)[C@H]2C(=O)NC1Cc2ccccc2C1 -4.92%
Cc1noc(C)c1NC(=O)Nc1ccc2c(c1)C(=O)N([C@@H](C)CO)C[C@@H](C)[C@H](CN(C)C(=O)Nc1ccc(C(F)(F)F)cc1)OCCCC[C@@H](C)O2 -4.84%
O=C(C[C@H]1C=C[C@H](NC(=O)Nc2ccccc2F)[C@@H](CO)O1)NCc1ccc(Cl)cc1 -8.13%
CC(C)NC(=O)N1[C@H](CO)[C@@H]2c3ccccc3N(C(=O)c3ccccc3F)C[C@@H]21 -9.8%
C[C@@H]1CN([C@H](C)CO)C(=O)c2cc(Br)cnc2O[C@@H]1CN(C)C(=O)Nc1ccc(F)cc1 9.97%
Cc1ccccc1S(=O)(=O)N1CC[C@H]2[C@H](CO)Nc3ccc(-c4cccc(F)c4)cc3[C@H]21 -9.62%
COc1ccccc1NC(=O)N[C@H]1C=C[C@@H](CC(=O)N[C@@H](C)c2ccccc2)O[C@@H]1CO 4.41%
C[C@@H]1CN([C@H](C)CO)C(=O)Cc2cc(NS(C)(=O)=O)ccc2O[C@H]1CN(C)S(=O)(=O)c1ccccc1 -11.5%
C[C@H](CO)N1C[C@H](C)[C@H](CN(C)C(=O)CCN(C)C)OCc2ccccc2-c2c(n(C)c3ccccc23)C1=O -16%
CCCCC(O)(CCCC)C(=O)NN(C(=O)CCl)c1ccccc1 -1.33%
COC(=O)Cn1c(O)c(N=NC(=O)OC)c2ccccc21 8.64%
O=C(C[C@H]1CC[C@@H](NC(=O)Nc2cc(F)ccc2F)[C@@H](CO)O1)NCc1ccncn1 0.809%
CCC(=O)c1ccc(OC(=O)/C=C/c2cc(OC)c(OC)c(OC)c2)cc1 -5.71%
C[C@H](O)C#Cc1ccc2c(c1)O[C@H](CN(C)C)[C@@H](C)CN([C@H](C)CO)S2(=O)=O -9.29%
COc1ccc(S(=O)(=O)N(C)C[C@@H]2OCCCC[C@@H](C)Oc3ccc(NS(=O)(=O)c4ccccc4)cc3C(=O)N([C@@H](C)CO)C[C@H]2C)cc1 19.7%
CNC[C@H]1Oc2ccc(NC(=O)Nc3ccc4c(c3)OCO4)cc2CC(=O)N([C@H](C)CO)C[C@H]1C 2.09%
O=C(OCC(=O)N1CCN(C(=O)c2ccco2)CC1)c1cccc(O)c1 -23.5%
C[C@@H]1CN([C@H](C)CO)C(=O)c2cc(NC(=O)C3CCCCC3)ccc2O[C@H]1CN(C)C(=O)Nc1ccccc1 9.45%
COc1ccc(/C(N)=N/OC(=O)Cc2ccccc2)cc1 -143%
COc1ccc(S(=O)(=O)Nc2ccc3c(c2)C(=O)N([C@@H](C)CO)C[C@H](C)[C@@H](CN(C)S(=O)(=O)c2ccc(C)cc2)OCCCC[C@@H](C)O3)cc1 31.9%
CN(C)CCN1CCN(c2cc(-c3cccc(Cl)c3)nc3ccnn23)CC1 -3.43%
COC(=O)C(CC#Cc1ccc2c(c1)[C@]1(C(=O)N2)[C@H](c2ccc(O)cc2)N2[C@H](c3ccccc3)[C@H](c3ccccc3)OC(=O)[C@H]2[C@@H]1C(=O)NC[C@H](O)c1ccccc1)C(=O)OC -24.8%
Cc1ccc(S(=O)(=O)NC(C(=O)N2CCOCCOCCOCCOCC2)c2ccccc2)cc1 (stereo not drawn) 5.5%
CCC(=O)N1C[C@@H](C)[C@@H](OC)CN(C)C(=O)c2ccc(NC(=O)C3CCCCC3)cc2OC[C@@H]1C -13.2%
Cc1ccc(S(=O)(=O)N(C)C[C@@H]2Oc3c(NC(=O)c4ccncc4)cccc3C(=O)N([C@@H](C)CO)C[C@@H]2C)cc1 1.41%
C[C@H](CO)N1C[C@H](C)[C@H](CN(C)Cc2ccncc2)Oc2ccc(NS(=O)(=O)c3ccc(F)cc3)cc2CC1=O 6.06%
CCCNC(=O)N1CC2(C1)[C@H](c1ccccc1)[C@@H](CO)N2Cc1cccc(Cl)c1 8.51%
COc1ccc(Cl)cc1C(=O)NNC(=O)c1nc2nc(C)cc(C)n2n1 -17.5%
C/C=C/c1ccc([C@H]2[C@@H](C#N)N(C(=O)CN3CCOCC3)[C@@H]2CO)cc1 -6.35%
C[C@@H]1CN([C@@H](C)CO)C(=O)c2c(c3ccccc3n2C)-c2ccccc2CO[C@@H]1CN(C)S(=O)(=O)c1cccs1 12.1%
O=C1NC(c2cc3c(cc2Cl)OCO3)Oc2ccccc21 (stereo not drawn) -6.52%
CCOC(=O)c1c(C)[nH]c(C(=O)OCC(=O)c2ccc(OC)cc2OC)c1C -7.09%
COCC(=O)N(C)C[C@@H]1Oc2cc(C3=CCCC3)ccc2S(=O)(=O)N([C@@H](C)CO)C[C@H]1C -21%
C[C@@H](NC(=O)C[C@H]1C=C[C@@H](NC(=O)CN2CCOCC2)[C@@H](CO)O1)c1ccccc1 -7.59%
C[C@H](CO)N1C[C@H](C)[C@H](CN(C)Cc2cccc(F)c2)Oc2ncc(C#CCN(C)C)cc2C1=O 10.3%
C/C=C/c1ccc2c(c1)O[C@@H](CN(C)CC1CCOCC1)[C@@H](C)CN([C@H](C)CO)S2(=O)=O -8.71%
C[C@H]1CN([C@@H](C)CO)C(=O)c2cccc(NS(=O)(=O)c3cn(C)cn3)c2O[C@@H]1CN(C)C(=O)Nc1ccc(F)cc1 -9.83%
Cc1ccc(S(=O)(=O)Nc2ccc3c(c2)C(=O)N([C@H](C)CO)C[C@@H](C)[C@H](CN(C)C(=O)Nc2ccc(C(F)(F)F)cc2)OCCCC[C@H](C)O3)cc1 54.1%

— PubChem BioAssay AID652154 (Broad Institute, 2013)
